A short description of experiment [1]: qHTS RealTime-Glo MT Cell Viability Assay in HepG2 cells - 40 hour (AID 1224870). Further: nearly all actives have a fitted effect of over 50% in size. A digest of the protocol: (§1)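 HepG2 cells (600/well) mixed with RealTime-Glo MT reagent, settled 5 h at 37 C/5% CO2 before compound addition. Nonlytic NanoLuc luminescence from viable-cell prosubstrate reduction read repeatedly during 40 h treatment at 37 C.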
Experiment [2] is described as follows: A CellTox Green Cytotoxicity Assay to monitor cytotoxicity in HEK293 cells - 40 hour (AID 1224871). Further: nearly all actives have a fitted effect of over 45% in size. Put shortly:
(§2)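 Tox21 screen in HEK293: membrane-impermeant cyanine dye fluoresces on binding dead-cell DNA; compound pinned 5 h post-seeding, plates held at 37 C, signal read repeatedly through 40 h.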

Experiment [3] is described as follows: qHTS RealTime-Glo MT Cell Viability Assay in HEK293 cells - 16 hour (AID 1224872). Further: nearly all actives have a fitted effect of over 50% in size. Further: potency means the concentration at half of the fitted maximal effect. A digest of the protocol:
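Nonlytic real-time viability readout: viable cells convert prosubstrate to NanoLuc substrate, giving luminescence proportional to live cell number. HEK293, 600 cells/well, compound added after 5 h, continuous culture at 37 C.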

The nature of experiment [4]: qHTS RealTime-Glo MT Cell Viability Assay in HepG2 cells - 8 hour (AID 1224873). Further: nearly all actives have a fitted effect of over 55% in size. Put shortly:
as §1
(In general: Quantitative high-throughput screening tests each substance at several concentrations.)

The nature of experiment [5]: qHTS RealTime-Glo MT Cell Viability Assay in HEK293 cells - 40 hour (AID 1224874). Further: nearly all actives have a fitted effect of over 50% in size. Further: potency means the concentration at half of the fitted maximal effect. Particulars: RealTime-Glo luminescence; max response: stronger effect = lower value. Put shortly:
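HEK293 + NanoLuc + prosubstrate, 600 cells/well; 5 h, 37 C/5% CO2; compound 23 nL in DMSO by pintool; 37 C; luminescence read at 0, 8, 16, 24, 32 and 40 h time points.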

Experiment [6] is described as follows: A CellTox Green Cytotoxicity Assay to monitor cytotoxicity in HEK293 cells - 24 hour (AID 1224875). Further: series mostly up to about 77 µM; nearly all actives have a fitted effect of over 45% in size. A digest of the protocol: as §2
A short description of experiment [7]: A CellTox Green Cytotoxicity Assay to monitor cytotoxicity in HepG2 cells - 16 hour (AID 1224876). Further: nearly all actives have a fitted effect of over 45% in size. A digest of the protocol:
(§3)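 Measurements at 0, 8, 16, 24, 32 and 40 h of treatment captured CellTox Green fluorescence in HepG2 cells that had been co-plated with reagent and preincubated 5 h at 37 C/5% CO2.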

A short description of experiment [8]: qHTS RealTime-Glo MT Cell Viability Assay in HepG2 cells - 32 hour (AID 1224877). Further: nearly all actives have a fitted effect of over 55% in size. Put shortly:
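Luminescence read-out: viable HepG2 cells reduce a prosubstrate to a NanoLuc substrate, giving a signal proportional to live cell number. Reads taken at 0, 8, 16, 24, 32 and 40 h of compound exposure at 37 C.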

The nature of experiment [9]: A CellTox Green Cytotoxicity Assay to monitor cytotoxicity in HepG2 cells - 24 hour (AID 1224878). Further: nearly all actives have a fitted effect of over 45% in size. Put shortly: as §3
Experiment [10] is described as follows: A CellTox Green Cytotoxicity Assay to monitor cytotoxicity in HepG2 cells - 40 hour (AID 1224879). Further: nearly all actives have a fitted effect of over 40% in size. Put shortly:
as §3

Molecules are shown by their SMILES. Where “and” joins values, the source holds several entries; their conditions need not be identical. Equal entries are not always repeated. Inconclusive results are not listed. The source holds several records for some structures; these can differ, active in one and inactive in another. Calls of active or inactive are those of the source. The call rests on the fitted dose curve; in most records, active means well fitted curve in the direction sought with a large enough effect in the repeat runs; inconclusive means weak or mixed curves; inactive means no such curve, though single readings can be large; an effect the other way counts as inactive or inconclusive.
On the % scale 0 is the no-effect control and ±100 the full control effect.

With `NC(=S)NNC(N)=S`, the call in experiment [1], in [7] and in experiment [8] was inactive. The Potency entry in [2], in experiment [3], in experiment [4], in experiment [6], in experiment [9] and in experiment [10] was “inactive” in each case. Moreover, the max response in experiment [5] is 7.65% (inactive) and -11.1% (inactive).

Turning to `CN/C(=C\[N+](=O)[O-])NCCSCc1csc(CN(C)C)n1`, the result in [1], in [7] and in experiment [8] was inactive. Besides, the Potency entry in experiment [2], in experiment [3], in experiment [4], in [6], in experiment [9] and in experiment [10] was “inactive” each time. Further, the max response in [5] was 2.65% (inactive) and -4.24% (inactive).

Consider `NCCCCCCN`, for which the molecule was classed as inactive in [1], in [7] and in experiment [8]. The Potency result in experiment [2], in [3], in experiment [4], in [6], in [9] and in experiment [10] was “inactive” throughout. For the same molecule, the max response in experiment [5] was -0.521% (inactive) and 1.93% (inactive).

As for `CC(C)CC(=O)CC(C)CC(C)C` (stereo not given), the Potency result in experiment [2], in [3], in experiment [4], in experiment [6], in experiment [9] and in experiment [10] was “inactive” throughout. For the same molecule, the Potency in experiment [5] was 15.5 µM (active). Besides, the max response in [5] was 0.688% (inactive). Besides, the outcome in experiment [7] and in [8] was inactive.

Regarding `C=C(C)[C@H]1CC=C(C)C(=O)C1`, the molecule was called inactive in experiment [1], in experiment [7] and in [8]. In addition, the Potency result in [2], in experiment [3], in experiment [4], in experiment [6], in [9] and in experiment [10] was “inactive” in each case. For the same molecule, the max response in experiment [5] was -1.87% (inactive) and 0.747% (inactive).

Take `O=C1c2ccccc2CCc2ccccc21`: the outcome in [1], in experiment [7] and in experiment [8] was inactive. In addition, the Potency result in [2], in [3], in [4], in experiment [6], in experiment [9] and in experiment [10] was “inactive” in each case. The max response in experiment [5] was -14.3% (inactive) and 0.842% (inactive).

For `CCOC(=O)c1ccc(N)cc1`, the call in experiment [1], in experiment [7] and in experiment [8] was inactive. In addition, the Potency result in experiment [2], in experiment [3], in experiment [4], in experiment [6], in experiment [9] and in [10] was “inactive” in each case. In experiment [5], the max response was -17.4% (inactive).

Consider `COc1ccc(N)c(C)c1`, for which the outcome in experiment [1], in [7] and in [8] was inactive. Moreover, the Potency entry in [2], in experiment [3], in experiment [4], in experiment [6], in experiment [9] and in experiment [10] was “inactive” each time. Moreover, the max response in experiment [5] was 9.17% (inactive) and 3.97% (inactive).

As for `COc1ccc(C)cc1N`, the outcome in experiment [1], in experiment [7] and in experiment [8] was inactive. Also, the Potency result in experiment [2], in [3], in [4], in experiment [6], in experiment [9] and in experiment [10] was “inactive” each time. The max response in [5] was 3.89% (inactive) and 7.66% (inactive).

Consider `O=C(O)c1ccc(S(=O)(=O)N(Cl)Cl)cc1`, for which the Potency entry in experiment [2], in experiment [4], in experiment [6], in experiment [9] and in experiment [10] was “inactive” in each case. For the same molecule, the Potency in experiment [3] was 49.3 µM (active) and inactive; in experiment [5], 43.9 µM (active). For the same molecule, the max response in [5] is 0.122% (inactive). For the same molecule, the outcome in [7] and in [8] was inactive.

On to `CCCCCCC=O`, for which the call in [1], in experiment [7] and in [8] was inactive. Further, the Potency entry in experiment [2], in experiment [3], in [4], in experiment [6], in experiment [9] and in [10] was “inactive” each time. Besides, the max response in experiment [5] is 0.391% (inactive) and 24.5% (inactive).

Regarding `C=C(C)CNCC`, the molecule was classed as inactive in experiment [1], in [7] and in experiment [8]. In addition, the Potency result in experiment [2], in experiment [3], in experiment [4], in [6], in experiment [9] and in [10] was “inactive” throughout. The max response in experiment [5] was 0.995% (inactive) and -23.9% (inactive).

Consider `Cc1ccc(C(C)C)c(O)c1`, for which the molecule was called inactive in [1], in experiment [7] and in experiment [8]. For the same molecule, the Potency entry in experiment [2], in experiment [3], in experiment [4], in [6], in [9] and in experiment [10] was “inactive” in each case. For the same molecule, the max response in experiment [5] was -11.7% (inactive) and 0.827% (inactive).

Regarding `O=C(OCC1CCC2OC2C1)C1CCC2OC2C1` (stereo not given), the outcome in [1], in [7] and in experiment [8] was inactive. Also, the Potency result in experiment [2], in experiment [3], in experiment [4], in experiment [6], in experiment [9] and in experiment [10] was “inactive” in each case. Also, in [5], the max response was 2.18% (inactive) and 1.6% (inactive).

In the case of `CCOCCOCCOCCO`, the molecule was called inactive in [1], in [7] and in experiment [8]. Moreover, the Potency entry in experiment [2], in experiment [3], in experiment [4], in experiment [6], in experiment [9] and in experiment [10] was “inactive” throughout. For the same molecule, the max response in [5] was 3.42% (inactive) and 9.26% (inactive).

As to `C=CC(C)CCCC(C)(C)O` (stereo not given), the molecule was called inactive in [1], in experiment [7] and in experiment [8]. Further, the Potency result in experiment [2], in [3], in experiment [4], in [6], in experiment [9] and in [10] was “inactive” in each case. In addition, in experiment [5], the max response was 5.11% (inactive) and 3.85% (inactive).

With `O=C1C(c2[nH]c3ccccc3c2O)=Nc2ccccc21`, the result in experiment [1], in experiment [7] and in experiment [8] was inactive. Also, the Potency entry in experiment [2], in experiment [3], in experiment [4], in experiment [6], in experiment [9] and in experiment [10] was “inactive” in each case. For the same molecule, the max response in experiment [5] is 4.84% (inactive).

As to `CCCCCCCCCCN`, the outcome in [1], in experiment [7] and in experiment [8] was inactive. Besides, the Potency result in [2], in [3], in experiment [4], in experiment [6], in experiment [9] and in experiment [10] was “inactive” in each case. Also, the max response in experiment [5] was 0.163% (inactive) and 1.85% (inactive).

`CCCCCCCC=O`: the call in experiment [1], in experiment [7] and in experiment [8] was inactive. Also, the Potency result in experiment [2], in [3], in experiment [4], in experiment [6], in experiment [9] and in experiment [10] was “inactive” throughout. The max response in experiment [5] is 1.74% (inactive) and 27% (inactive).

As for `O=C(O)CCCCCCCCC(=O)O`, the call in [1], in experiment [7] and in [8] was inactive. Also, the Potency entry in experiment [2], in experiment [3], in experiment [4], in [6], in experiment [9] and in [10] was “inactive” in each case. Besides, the max response in experiment [5] was 1.05% (inactive) and 1.59% (inactive).

`COc1ccc(OC)cc1`: the molecule was classed as inactive in experiment [1], in experiment [7] and in experiment [8]. Also, the Potency entry in experiment [2], in [3], in [4], in [6], in experiment [9] and in experiment [10] was “inactive” each time. For the same molecule, in experiment [5], the max response was 5.27% (inactive) and 14.7% (inactive).

Values taken from PubChem BioAssay (Tox21).
